{
  "source": "PubChem BioAssay (NCATS)",
  "note": "Records with an inconclusive call do not appear. Active and inactive are the calls of the source. The call rests on the fitted dose curve; in most records, active means well fitted cell-killing curve with a large enough effect; inconclusive means small, poorly fitted or top-dose-only effect; inactive means no such curve, though single readings can be large or run the other way. On the % scale 0 is the no-effect control and ±100 the full control effect; potency means the concentration at half of the fitted maximal effect.",
  "data": [
    {"experiment": "qHTS of pediatric cancer cell lines to identify multiple opportunities for drug repurposing: Primary screen for SK-N-SH cells (AID 1347098); further: nearly all actives have a fitted effect of over 65% in size", "settings": "SK-N-SH viability, CellTiter-Glo luminescence, 48 h; series mostly up to 57 µM; activity change, negative = cytotoxic: at the top concentration", "from_the_text": "Drug repurposing or repositioning has been offered as a strategy for drug development in oncology programs. This approach has special potential for childhood cancers and other rare or orphan diseases, where the expected return on new drug development has been a disincentive to pharmaceuticals.\nIn this project we exploit the poly-pharmacology of drugs to discover new indications via phenotypic screening of a panel of 19 well-characterized cell lines derived from solid tumors seen in children and adolescents. The goal is to identify approved drugs with previously unrecognized anticancer properties that has the potential to reveal new mechanisms and biological processes involved in carcinogenesis or drug resistance. We employed a titration-based paradigm (quantitative high-throughput screening or qHTS), where all compounds were tested at multiple concentrations for their effect on cell viability. Concentration-response curves (CRCs) were derived directly from the primary screen, and both potency and efficacy values were used to identify compounds with robust bioactivity profiles. We screened the NIH Chemical Genomics Center (NCGC) Pharmaceutical Collection (NPC) and Mechanism Interrogation Plate (MIPE) small molecule collections of approved and investigational compounds against these cell lines; and measured metabolically active cells after 48 hours of compound treatment as a proxy for cell viability.\nAssay Submitter: Nathalia J. Martinez, National Center for Advancing Translational Sciences, National Institutes of Health, Rockville, MD, USA; email: natalia.martinez@nih.gov\n[1] Shen, M et al. Quantitative high-throughput phenotypic screening of pediatric cancer cell lines identifies multiple opportunities for drug repurposing. Oncotarget 2017 Dec 19;9(4):4758-4772. PMID 29435139.\nThe cells were obtained from University of North Carolina (UNC), Pediatric Preclinical Testing Program (PPT), and Coriell Institute (CI).\nqHTS cell viability assay:\nCells were assayed in growth media at a density of 500-1,000 cells/well. Five microliters of cells were dispensed into 1,536-well, white, solid-bottom, TC-treated plates (Greiner Bio One) using a multidrop dispenser and incubated at 37 degrees C, 5% CO2, under a humidified atmosphere for 5 hours. Twenty-three nanoliters of compounds and controls (neutral control DMSO or positive control bortezomib at final concentration of 2.3 µM) were subsequently transferred by Kalypsys pintool. For primary screens, the MIPE collection was tested at 11-point dilutions (final concentrations range from 0.78 nM to 46 µM) and the NPC collection at 8-point dilutions (final concentrations range from 0.59 nM to 46 µM). Compounds tested in follow-up screens were assayed at 11-point dilutions. Cells were incubated for 48 hours, followed by addition of 3 µL of CellTiter-Glo (Promega). After a 15 min incubation at room temperature, samples were analyzed for luminescence intensity using a ViewLux High-throughput CCD imager equipped with clear filters.", "values": [
      {"smiles": "C[C@]12CC[C@@H]3c4ccc(O)cc4C[C@@H](CCCCCCCCCS(=O)CCCC(F)(F)C(F)(F)F)[C@H]3[C@H]1CC[C@H]2O", "note": "(stereo not given in full)", "activity change, negative = cytotoxic": "27.3% (inactive)"},
      {"smiles": "COc1ncc(-c2ccc3nccc(-c4ccnnc4)c3c2)cc1NS(=O)(=O)c1ccc(F)cc1F", "Potency": "1.52 µM (active)"},
      {"smiles": "O=C(O)C=Cc1ccc(O)c(O)c1", "Potency": "24.1 µM (active)"},
      {"smiles": "CO[C@H]1C=CC=C(C)C(=O)NC2=CC(=O)C(NCCN(C)C)=C(C[C@@H](C)C[C@H](OC)[C@@H](O)[C@@H](C)C=C(C)[C@@H]1OC(N)=O)C2=O", "Potency": "0.271 µM (active)"},
      {"smiles": "CC(=O)CCCCn1c(=O)c2c(ncn2C)n(C)c1=O", "activity change, negative = cytotoxic": "-12.1% (inactive)"},
      {"smiles": "CNC1CCC(N(Cc2cccc(-c3ccncc3)c2)C(=O)c2sc3c(F)ccc(F)c3c2Cl)CC1", "note": "(stereo not given)", "Potency": "19.2 µM (active)"},
      {"smiles": "O=C1C[C@@H](c2ccc(O)cc2)Oc2cc(O)cc(O)c21", "activity change, negative = cytotoxic": "0.758% (inactive)"},
      {"smiles": "CC[C@@H]1C=C(C)C[C@H](C)C[C@H](OC)[C@H]2O[C@@](O)(C(=O)C(=O)N3CCCC[C@@H]3C(=O)O[C@H](C(C)=C[C@@H]3CC[C@H](Cl)[C@H](OC)C3)[C@H](C)[C@@H](O)CC1=O)[C@H](C)C[C@H]2OC", "activity change, negative = cytotoxic": "15.8% (inactive)"},
      {"smiles": "CO[C@@H](C(=O)N1Cc2[nH]nc(NC(=O)c3ccc(N4CCN(C)CC4)cc3)c2C1)c1ccccc1", "Potency": "2.15 µM (active)"},
      {"smiles": "CCc1ccc(OCc2ccccc2C(=O)Nc2ccc3nc(C)cc(N)c3c2)cc1", "Potency": "12.1 µM (active)"},
      {"smiles": "CC(C)(Cc1ccc2ccccc2c1)NC[C@@H](O)COc1cccc(Cl)c1C#N", "Potency": "24.1 µM (active)"},
      {"smiles": "Clc1ccc(C(c2ccc(Cl)cc2)n2cc[n+](CC(OCc3ccc(Cl)cc3Cl)c3ccc(Cl)cc3Cl)c2)cc1", "note": "(stereo not given)", "Potency": "24.1 µM (active)"},
      {"smiles": "OC[C@@H](O)[C@H](O)[C@H](O)[C@@H](O)CO", "Potency": "inactive"},
      {"smiles": "C[C@H](NC(=O)c1sccc1OCc1ccc(Cl)cc1)c1ccccc1", "activity change, negative = cytotoxic": "0.717% (inactive)"},
      {"smiles": "CCN(CC)CCOC(=O)c1ccc(N)cc1", "activity change, negative = cytotoxic": "13.4% (inactive)"},
      {"smiles": "CC(C)C(=O)Nc1ncc(-c2cc(C(F)F)nn2-c2c(Cl)cccc2Cl)s1", "Potency": "24.1 µM (active)"},
      {"smiles": "CON=C(C(=O)N[C@@H]1C(=O)N2C(C(=O)OCOC(=O)C(C)(C)C)=C(C=Cc3scnc3C)CS[C@H]12)c1csc(N)n1", "activity change, negative = cytotoxic": "17.4% (inactive)"},
      {"smiles": "Cc1cccc(C)c1OCC(C)N", "note": "(stereo not given)", "activity change, negative = cytotoxic": "2.55% (inactive)"},
      {"smiles": "COc1cc(Nc2ncc(F)c(Nc3ccc4c(n3)NC(=O)C(C)(C)O4)n2)cc(OC)c1OC", "activity change, negative = cytotoxic": "0.453% (inactive)"},
      {"smiles": "OC[C@H]1O[C@@H](n2cnc3c2NC=NC[C@@H]3O)C[C@H]1O", "activity change, negative = cytotoxic": "18.2% (inactive)"},
      {"smiles": "CO[C@H]1C(=O)[C@]2(C)[C@@H](OC)C[C@H]3OC[C@@]3(OC(C)=O)[C@H]2[C@H](OC(=O)c2ccccc2)[C@]2(O)C[C@H](OC(=O)[C@H](O)[C@@H](NC(=O)OC(C)(C)C)c3ccccc3)C(C)=C1C2(C)C", "activity change, negative = cytotoxic": "-24.4% (inactive)"},
      {"smiles": "COC[C@@H](c1ccc(C(F)(F)F)cc1)N1CCN(C2(C)CCN(C(=O)c3c(C)ncnc3C)CC2)C[C@H]1C", "Potency": "5.41 µM (active)"},
      {"smiles": "O=c1cc(-c2ccccc2)oc2cc(O)c(O)c(O)c12", "activity change, negative = cytotoxic": "-0.674% (inactive)"},
      {"smiles": "CN(C)Cc1cccc(N=C(c2ccccc2)c2c(O)[nH]c3cc(C(=O)N(C)C)ccc23)c1", "Potency": "21.5 µM (active)"},
      {"smiles": "O=C(O)c1c(Cl)c(Cl)c(Cl)c(Cl)c1-c1c2cc(I)c(=O)c(I)c-2oc2c(I)c(O)c(I)cc12", "Potency": "24.1 µM (active)"},
      {"smiles": "N[C@H](CSC(c1ccccc1)(c1ccccc1)c1ccccc1)C(=O)O", "activity change, negative = cytotoxic": "-19.9% (inactive)"},
      {"smiles": "COc1cc2c(cc1OC)CN(CCc1ccc(NC(=O)c3cc(OC)c(OC)cc3NC(=O)c3cnc4ccccc4c3)cc1)CC2", "Potency": "19.2 µM (active)"},
      {"smiles": "CC(=O)OC1C(C)OC(Oc2c(-c3ccc(O)cc3)oc3cc(O)cc(O)c3c2=O)C(O)C1OC(C)=O", "note": "(stereo not given)", "activity change, negative = cytotoxic": "-11.6% (inactive)"},
      {"smiles": "CCS(=O)(=O)N1CC(CC#N)(n2cc(-c3ncnc4[nH]ccc34)cn2)C1", "Potency": "13.6 µM (active)"},
      {"smiles": "CCOc1ccc(Nc2nc(-c3c(C)nc4ccccn34)cs2)cc1", "activity change, negative = cytotoxic": "-20.6% (inactive)"},
      {"smiles": "C=C1C(=O)OC2C=C(C)CCC=C(C)CCC12", "note": "(stereo not given)", "activity change, negative = cytotoxic": "3.56% (inactive)"},
      {"smiles": "C[N+](C)(C)CC(=O)O", "activity change, negative = cytotoxic": "10.1% (inactive)"},
      {"smiles": "NC(CO)(CO)CCc1ccc(Sc2cccc(OCc3ccccc3)c2)cc1Cl", "Potency": "19.2 µM (active)"},
      {"smiles": "CCN1CCC[C@H]1CNC(=O)c1cc(S(N)(=O)=O)ccc1OC", "activity change, negative = cytotoxic": "13.8% (inactive)"},
      {"smiles": "O=C(Nc1cc(Cl)cc2c1[nH]c1cnccc12)c1cccnc1", "Potency": "24.1 µM (active)"},
      {"smiles": "O=C(Nc1ccccc1-c1cn2c(CN3CCNCC3)csc2n1)c1cnc2ccccc2n1", "activity change, negative = cytotoxic": "-11.9% (inactive)"},
      {"smiles": "C[N+](C)(C)CCCCCC[N+](C)(C)C", "activity change, negative = cytotoxic": "-2.33% (inactive)"},
      {"smiles": "CCn1cc(C(=O)O)c(=O)c2ccc(C)nc21", "activity change, negative = cytotoxic": "-16.4% (inactive)"},
      {"smiles": "Cc1ccc(C(=O)Nc2cccc(C(F)(F)F)c2)cc1Nc1nc(-c2cccnc2)nc2c1cnn2C", "activity change, negative = cytotoxic": "4.79% (inactive)"},
      {"smiles": "CC(=O)Nc1ccc([C@H](C)C(=O)Nc2ncc(C(C)C)s2)cc1", "Potency": "4.82 µM (active)"}
    ]}
  ]
}
